Compounds with a hit are over-represented: about 3.6% of the library has one in this group of screens.
BoNT-F LC inh = BoNT F light chain protease inhibition | AID 588497 | inhibition, % at 10 µM | Multiplex microsphere protease cleavage assay, flow cytometry | actives 0.22% (n = 360,000); in the data active means inhibition above about 35%, passing the limit was not always enough; inconclusive means no clear call, values can overlap the other calls
MazF activator = increases E. coli MazEF RNase cleavage of RNA; FAM/BHQ RNA-DNA oligo cleavage fluorescence, 5 h; activation, % at 20 µM; actives 0.32% (n = 350,000); AID 504720; in the data active means activation above about 50%
Target sequence (P0AE70 whole entry, looked up): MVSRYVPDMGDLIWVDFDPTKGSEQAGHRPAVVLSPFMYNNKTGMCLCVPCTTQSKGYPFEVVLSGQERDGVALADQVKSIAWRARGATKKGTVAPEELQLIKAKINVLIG
Anthrax LF inh2 = blocks Bacillus anthracis lethal factor protease; AID 588501; actives 0.12% (n = 360,000); P15917; multiplex microsphere protease cleavage assay, LF; inhibition, % at 10 µM
BoNT-A LC inh2 = BoNT A light chain protease inhibition. multiplex microsphere protease substrate cleavage, flow cytometry. AID 588499. inhibition, % at 10 µM. actives 0.17% (n = 360,000)
Autofluor counter = flagged as autofluorescent in microsphere protease counterscreen; actives 3.1% (n = 360,000); compound autofluorescence counterscreen, microsphere flow cytometry; active compounds read high; AID 624483; fluorescence intensity (no concentration beside the values); in the data active means fluorescence intensity above about 16000; inconclusive means no clear call, values can overlap the other calls
Of the large screens only hits and unclear results are named; the others gave an inactive call. Unless noted, no stated cut-off is given here; in the data, active means inhibition above about 30%; inconclusive means no clear call, values can overlap the other calls; inactive means below that.

CC1(c2nc3ccccc3[nH]2)CCCC2=Nc3ccccc3CN21 (stereo not given)	none (no result: MazF activator)
CCOC(=O)C1=C(N)Oc2cc(C)oc(=O)c2C12C(=O)N1c3c(cc(OC)cc32)C(C)=CC1(C)C (stereo not given)	BoNT-A LC inh2 inconclusive, Autofluor counter 23174
CC1(C(=O)Nc2cccc(Oc3ccccc3)c2)CCN1Cc1cccc2c1OCO2 (stereo not given)	none (no result: MazF activator)
Cc1ccc(-n2c(N)c(C(N)=O)sc2=S)c(C)c1	Autofluor counter 18506
CCN(CC)c1ccc(S(=O)(=O)N2CCOCC2)cc1NC(=O)COC(=O)C1=COCCO1	none
CCOc1ccccc1NC(=O)CN(c1cc(C)cc(C)c1)S(=O)(=O)c1c(C)noc1C	none
O=C(Nc1ccc(F)cc1F)c1cc(-c2ccco2)on1	BoNT-A LC inh2 inconclusive, Autofluor counter 23169
COc1ccc2sc(NC(=O)CC(C)C)nc2c1	Autofluor counter 20332
Cc1ccc(CN2C(=O)C(C)Oc3ccc(C)cc32)cc1 (stereo not given)	none (no result: MazF activator)
COCCOC(=O)C1=C(C)NC(=O)NC1c1ccco1 (stereo not given)	none
COC(=O)c1ccc(CNC(=O)/C=C/c2cc([N+](=O)[O-])ccc2OC(F)F)cc1	Autofluor counter 19547
O=C(OCC#CCSc1nnc(-c2cccc3ccccc23)o1)c1ccco1	BoNT-A LC inh2 inconclusive, Autofluor counter 20284
Cc1nc2c(C(=O)NCc3ccc4c(c3)OCO4)c[nH]n2c(=O)c1Cl	Autofluor counter 25275
O=C(NCCN1CCOCC1)c1cc(-c2ccc(Br)cc2)on1	none
COc1cc(CNCc2ccccn2)ccc1OCC(N)=O	none
Cc1cc(NC(=O)c2noc3c2CCCCC3)no1	none
COc1ccc(OCCN2CCC(C(=O)NC(C)c3cccc4ccccc34)CC2)cc1 (stereo not given)	none (no result: MazF activator)
COc1ccccc1OCc1nnc(SCC(=O)c2cc(Cl)ccc2OC)o1	BoNT-A LC inh2 inconclusive, Autofluor counter 21782
COc1ccc(NC(=O)CSc2nc3nc(C)cc(C)c3c(=O)[nH]2)cc1OC	none
COc1ccccc1-[n+]1c(C)cc(/C=C2\Sc3ccccc3N2C)cc1C	Anthrax LF inh2 40, BoNT-A LC inh2 88
NS(=O)(=O)c1ccc(CNC(=O)/C=C/c2cccc([N+](=O)[O-])c2)cc1	Autofluor counter 19057
C/C(CC(=O)Nc1ccc2c(c1)OCO2)=N\NC(=O)OC(C)(C)C	BoNT-F LC inh 42
CN(C(=O)/C(N=Nc1cccc(C(F)(F)F)c1)=C(\O)C(F)(F)F)c1ccccc1	Autofluor counter 16687
COc1ccc(CNC(=O)c2cc(-c3ccco3)on2)cc1	Autofluor counter 20809
COC(=O)c1ccccc1NC(=O)C1CCCCC1C(=O)O (stereo not given)	BoNT-A LC inh2 inconclusive, Autofluor counter 23211
CC1(C)NC(=O)N(CCCCOc2ccc3ccccc3c2Cl)C1=O	Autofluor counter 24165
CCN(CC)c1ccc(NC(=O)c2ccco2)c(C)c1	none
O=C(c1ccccc1)c1nn(-c2ccccc2)c2nnc(Cc3ccccc3)c(=O)n12	Autofluor counter 17139
COc1ccc2c(c1)CC/C2=N\OC(=O)c1ccccc1OC	none
O=C(COC(=O)c1ccccc1F)NC1CC1	Autofluor counter inconclusive
CC1(C)CC(=O)C(C(c2cccnc2)C2C(=O)CC(C)(C)CC2=O)C(=O)C1	Autofluor counter 22323
Cc1ccc2nc(/C(C#N)=C\c3cc(O)ccc3[N+](=O)[O-])[nH]c2c1	none
CCOC(=O)c1ccc(S(=O)(=O)NNC(=O)Cc2csc(C)n2)cc1	none (no result: BoNT-F LC inh, Anthrax LF inh2, BoNT-A LC inh2, Autofluor counter)
O=C(Nc1ccccc1C(=O)NCc1ccco1)c1ccco1	Autofluor counter 17328
N#Cc1ccc(Oc2nc(C(N)=O)cc(-c3ccccc3)n2)cc1	Autofluor counter 24851
Cc1nnc2ccc(N3CCC4(CC3)OCCO4)nn12	BoNT-A LC inh2 inconclusive, Autofluor counter 23146
O=C(CCN1CCCO1)N1CCCC(Nc2cccc(F)c2)C1 (stereo not given)	none
Cc1ccc(-c2nnc(N3CCN(C(=O)COc4ccccc4)CC3)c3ccccc23)cc1	Autofluor counter 16269
Nc1nc(-c2ccccc2)nn1C(=O)Cc1ccccc1	none
COc1ccc(-n2c(=S)[nH]c3cc(C(=O)Nc4ccc(F)cc4)ccc3c2=O)c(OC)c1	none
CCCOc1ccc(C(=O)Nc2ccc(N3CCOCC3)cc2N2CCOCC2)cc1OCC	none
CN(C)S(=O)(=O)c1ccc2nc(NC(=O)c3cccnc3)sc2c1	none
C[C@@H]1CN([C@@H](C)CO)C(=O)c2cc(Br)cnc2O[C@H]1CN(C)Cc1cccc(C(=O)O)c1	none
O=C1NC(=NCc2ccccc2)NC1(c1ccccc1)c1ccccc1	none
O=C(CNc1ccc(Cl)c(C(F)(F)F)c1)N1CCN(S(=O)(=O)c2ccccc2)CC1	none
C=CCSc1ncccc1C(=O)NCc1ccc(C)cc1	Autofluor counter 19941
COc1ccccc1-c1cnc(C(O)c2ccc(F)cc2C)[nH]1 (stereo not given)	none (no result: MazF activator)
O=C(CN1CCN(c2ccccn2)CC1)N1c2ccccc2CCc2ccccc21	Autofluor counter 20825
Fc1ccc(-c2ccnc3nc(N4CCOCC4)nn23)cc1	Autofluor counter 23704
CC(C)CC(=O)Nc1ccc(C(=O)CN2CCN(c3ccc(O)cc3)CC2)cc1	none
O=S(=O)(c1ccc(F)c(F)c1)N1CCN(S(=O)(=O)c2cccs2)CC1	none
COc1ccccc1S(=O)(=O)Cc1ccc(C(=O)N2CCN(c3ccccc3)CC2)o1	Autofluor counter 21717
Nc1nc(-c2cccnc2)nn1C(=O)Cc1ccccc1	Autofluor counter 22678
N/C(=N\OC(=O)c1ccc(Cl)c([N+](=O)[O-])c1)c1ccccc1	BoNT-F LC inh 63
Cc1oc(-c2cccc(Cl)c2)nc1CN1CCC(C(=O)NCc2ccco2)CC1	none
COc1ccc(N(CC(=O)NCCC2=CCCCC2)S(=O)(=O)c2ccccc2)cc1OC	none
CN1CC2(C(=O)c3ccccc3)CN(C)CC(C(=O)c3ccccc3)(C1)C2	BoNT-A LC inh2 inconclusive, Autofluor counter 20389
COc1ccc(C(=O)NCc2ccncc2)cc1OC	none
COc1ccccc1NS(=O)(=O)c1ccc(NC(C)=O)cc1	Autofluor counter 18703
COc1ccc(Nc2nc(C(=O)NCCCN3CCOCC3)cs2)cc1	Autofluor counter 16850
CS(=O)(=O)N1CCN(C(=O)c2csc3ccccc23)CC1	Autofluor counter 24374
N#CCSc1nc2cc(C(=O)N3CCCC3)ccc2c(=O)n1Cc1ccccc1	none
CC1CN(c2cnn(C(C)C)c(=O)c2Cl)CC(C)O1 (stereo not given)	none

Compound activity from PubChem BioAssay.
